Drawing on ChEMBL document CHEMBL1201862, “PubChem BioAssay data set” (2004), this text covers IC90 for 17 compounds.

The nature of the test: M. tuberculosis growth inhibition, dose response, purified and synthesized samples, set 9 (AID 602435). Format: functional.

Several values for one entry are separate records, joined by “and”; a condition that tells them apart may be missing. Identical values can stand only once. Where only a bound is given, the exact number is not on record here.

Usually IC90 stands for the point of the concentration-response curve where the effect stands at 90%. Regarding `CC(C)OC(=O)CSc1ncnc2c1cnn2-c1ccccc1`, the IC90 is > 100 µM (active). Next, `CC1CCN(C(=O)c2ccc(CNc3c(N4CCCC4)c(=O)c3=O)cc2)CC1`: > 50 µM (active); `CC1CCCN(C(=O)c2ccc(CNc3c(N4CCCCC4)c(=O)c3=O)cc2)C1` (configuration not stated): > 50 µM (active); `O=C(c1ccc(CNc2c(N3CCCC3)c(=O)c2=O)cc1)N1CC=C(c2ccccc2)CC1`: > 44.6 µM (active) and > 50 µM (active). Regarding `Cc1cccc(N2CCN(C(=O)c3ccc(CNc4c(N5CCC(C)CC5)c(=O)c4=O)cc3)CC2)c1C`, the IC90 is > 50 µM (active). In the case of `O=C(NCCc1ccc(Cl)cc1)C1CCC(CNc2c(N3CCCCC3)c(=O)c2=O)CC1` (configuration not stated), the 90% effect concentration (IC90) is > 50 µM (active). In the case of `CC1CC(C)CN(C(=O)c2ccc(CNc3c(N4CCCC4)c(=O)c3=O)cc2)C1` (configuration not stated) it was > 50 µM (active); in that of `O=C(c1ccc(CNc2c(N3CCCC3)c(=O)c2=O)cc1)N1CCc2ccccc2C1`, > 50 µM (active).

On to `CC1CC(C)CN(C(=O)C2CCC(CNc3c(N4CCCCC4)c(=O)c3=O)CC2)C1` (configuration not stated), for which the concentration for an effect of 90% (IC90) is > 75 µM (active) and > 50 µM (active). In the case of `CC(C)CCNC(=O)CSc1nc2c(c(=O)[nH]1)CCCCC2` it was > 100 µM (active).

In the case of `O=C(c1ccc(CNc2c(N3CCCC3)c(=O)c2=O)cc1)N1CCC(c2ccccc2)CC1`, the IC90 is > 100 µM (active).

Regarding `CC(=O)c1ccc(NC(=O)c2ccc(CNc3c(N4CCOCC4)c(=O)c3=O)cc2)cc1`, the IC90 is > 50 µM (active). For the compound `O=C(C1CCC(CNc2c(N3CCCCC3)c(=O)c2=O)CC1)N1CCCCC1` (configuration not stated), the IC90 was > 50 µM (active). Next, `CC1CCCN(C(=O)C2CCC(CNc3c(N4CCCCC4)c(=O)c3=O)CC2)C1` (configuration not stated): > 50 µM (active); `O=C(c1ccc(CNc2c(N3CCCC3)c(=O)c2=O)cc1)N1CCN(c2ccccc2)CC1`: > 83.3 µM (active); `COc1ccc(N2CCN(C(=O)c3ccc(CNc4c(N5CCOCC5)c(=O)c4=O)cc3)CC2)cc1`: > 73.2 µM (active) and > 39 µM (active). Next, `O=C(c1ccc(CNc2c(N3CCOCC3)c(=O)c2=O)cc1)N1CCN(c2ccccc2)CC1`: > 100 µM (active).
